Molecules are shown by their SMILES. Values joined by “and” are separate entries in the source; they are usually repeats but may differ in a detail not shown here. Identical values can stand only once. Some compounds were tested as several samples or in several runs, with calls that do not always agree. Active and inactive are the calls of the source. Rule for the calls: active = hit-call score of the fitted dose curve at least 0.9, where 1 is the maximum; inactive = score below 0.9.

As a reminder, the AC50 is the concentration giving half of the maximal activity seen.

Aryl hydrocarbon receptor (Homo sapiens), sequence (P35869 whole entry, looked up): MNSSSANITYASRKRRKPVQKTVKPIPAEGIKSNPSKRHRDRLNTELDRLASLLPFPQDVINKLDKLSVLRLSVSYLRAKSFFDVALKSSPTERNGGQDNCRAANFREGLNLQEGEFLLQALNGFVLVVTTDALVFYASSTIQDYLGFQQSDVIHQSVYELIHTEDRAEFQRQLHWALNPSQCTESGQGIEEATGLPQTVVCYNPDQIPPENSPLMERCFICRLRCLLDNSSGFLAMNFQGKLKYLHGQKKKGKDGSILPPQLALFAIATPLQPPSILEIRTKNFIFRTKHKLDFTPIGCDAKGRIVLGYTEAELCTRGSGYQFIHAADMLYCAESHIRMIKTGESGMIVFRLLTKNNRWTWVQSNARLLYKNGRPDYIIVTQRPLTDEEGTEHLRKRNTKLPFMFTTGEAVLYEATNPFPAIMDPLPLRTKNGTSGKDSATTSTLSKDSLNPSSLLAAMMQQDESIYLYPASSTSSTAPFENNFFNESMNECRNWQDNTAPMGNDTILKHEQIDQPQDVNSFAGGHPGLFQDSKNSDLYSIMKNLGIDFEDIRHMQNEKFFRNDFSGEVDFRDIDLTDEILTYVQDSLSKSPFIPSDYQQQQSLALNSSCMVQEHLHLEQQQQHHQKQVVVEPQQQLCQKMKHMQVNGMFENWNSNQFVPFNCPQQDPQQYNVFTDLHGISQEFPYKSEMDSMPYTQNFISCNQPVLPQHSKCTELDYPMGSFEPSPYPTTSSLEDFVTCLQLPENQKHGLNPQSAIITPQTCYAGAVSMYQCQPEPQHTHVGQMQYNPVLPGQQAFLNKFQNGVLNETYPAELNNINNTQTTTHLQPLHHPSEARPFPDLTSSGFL

One experiment concerns the target Aryl hydrocarbon receptor (Homo sapiens) (UniProt P35869). Nature of the experiment: ATG_Ahr_CIS: Attagene CIS-FACTORIAL HepG2 Assay for human Aryl Hydrocarbon Receptor (Ahr) (AID 2282930). To be noted: HepG2 AhR cis-factorial reporter transcription; actives raise or lower the signal. In short, it runs like this:
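HepG2 cells transiently transfected with cis-element-driven multiplexed reporter transcription units; endogenous transcription factor activity measured as reporter mRNA 24 h after dosing. RT-PCR, 6-FAM labelling, HpaI digestion, capillary electrophoresis; bidirectional fitting versus DMSO baseline.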
For `CCc1c(Br)c(Br)c(Br)c(Br)c1Br`, the compound was called inactive.
Take `O=C(CC(=O)C(F)(F)C(F)(F)F)C(F)(F)F`: the result was inactive.
The same measure, in the same setting: the entry for `CCC(=O)OCCc1ccccc1` is “inactive”; for `FC(F)(F)C(F)(F)C(F)(F)C(F)(F)C(F)(F)C(F)(F)CCS` it is “inactive”.
Turning to `O=C(O)C(F)(OC(F)(F)C(F)(OC(F)(F)C(F)(F)C(F)(F)F)C(F)(F)F)C(F)(F)F` (centres undefined), the compound was called inactive.
Consider `Cc1cc(C)cc(O)c1`, for which the outcome was inactive.
As for `CN(C)Cc1ccccc1O`, the compound was classed as inactive.
Consider `CC(CCl)OP(=O)(OC(C)CCl)OC(C)CCl` (centres undefined), for which the compound was classed as inactive.
As to `Cc1cccc(N(C)C)c1`, the compound was called inactive.
In the case of `Cc1ccc(S(=O)(=O)OCC(F)(F)C(F)(F)C(F)(F)C(F)(F)C(F)(F)C(F)F)cc1`, the compound was called inactive.
Turning to `C=CC(=O)OCC(F)(F)C(F)(F)C(F)(F)C(F)(F)COC(=O)C=C`, the outcome was inactive.
Still for that read-out and setting: the entry for `CCCCCC=O` is “inactive”.
On the same count and under the same terms, the entry for `O=C(O)C(F)(F)C(F)(F)C(F)(F)C(F)(F)F` is “inactive”; for `FC(F)(I)C(F)(F)C(F)(F)C(F)(F)I` it is “inactive”.
Regarding `O=C(OCCOCCOCCOC(=O)c1ccccc1)c1ccccc1`, the outcome was inactive.
For the compound `CC(C)=CCCC(C)CCOC(=O)C(C)C` (centres undefined), the compound was called inactive.
Consider `CCCCOCCOCCOC(=O)CCCCC(=O)OCCOCCOCCCC`, for which the compound was called inactive.
Take `CC(Cc1ccc(O)c(O)c1)C(C)Cc1ccc(O)c(O)c1` (centres undefined): the result was inactive.
In the case of `c1ccc(B(c2ccccc2)c2ccccc2)cc1`, the AC50 is 32.8 µM (active).
Regarding `COC(=O)C1CCC(C(=O)OC)CC1` (centres undefined), the compound was called inactive.
For the compound `O=S(=O)(O)c1ccc2ccccc2c1`, the AC50 is 42.7 µM (active) and 40.3 µM (active).
With `FC(F)(F)C(F)(F)CNCC(F)(F)C(F)(F)F`, the result was inactive.
Consider `C=CC(=O)OCC(F)(F)C(F)(F)C(F)(F)C(F)(F)C(F)(F)C(F)(F)C(F)(F)F`, for which the result was inactive.
Same read-out and setting: the entry for `NC(=O)C(F)(F)C(F)(F)C(F)(F)C(F)(F)F` is “inactive”.
Take `FC(F)(F)C(F)(F)C(F)(F)C(F)(F)C(F)(F)CCI`: the AC50 was 32.1 µM (active).
As to `CCN(CC)c1ccc2c(C)cc(=O)oc2c1`, the outcome was inactive.
Regarding `CCCCCCCCCCCCCCCC[N+](C)(C)Cc1ccccc1`, the result was inactive.
For `Nc1ccc([N+](=O)[O-])cc1O`, the AC50 was 25.5 µM (active).
As to `FC(F)(F)C(F)(F)C(F)(F)C(F)(F)C(F)(F)C(F)(F)C(F)(F)C(F)(F)CCS`, the outcome was inactive.
The same measure, in the same setting: the entry for `OC[C@@H](O)[C@@H](O)[C@H](O)[C@@H](O)CO` is “inactive”; for `C(=C(c1ccccc1)c1ccccc1)c1ccccc1` it is “inactive”.
For the compound `C=CC/C=C/C/C=C/C/C=C/C`, the call was inactive.
With `OCCCC(F)(F)C(F)(F)C(F)(F)C(F)(F)C(F)(F)C(F)(F)C(F)(F)F`, the call was inactive.
Consider `c1ccc(-c2ccccc2-c2ccccc2)cc1`, for which the call was inactive.

System in another experiment: not listed separately
Nature of the experiment: ATG_AP_1_CIS: Attagene CIS-FACTORIAL HepG2 Assay for human Activator Protein 1 (AP-1) (AID 2282931). The settings on record: HepG2 Attagene cis-factorial AP-1 reporter mRNA; actives raise or lower the signal. In short, it runs like this:
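We transfected HepG2 cells transiently with a set of cis-regulated reporter transcription units, dosed them for 24 h, and quantified reporter mRNA via RT-PCR and capillary electrophoresis, scoring gain or loss of signal relative to DMSO.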
As to `CCc1c(Br)c(Br)c(Br)c(Br)c1Br`, the compound was classed as inactive.
For `O=C(CC(=O)C(F)(F)C(F)(F)F)C(F)(F)F`, the AC50 is 150 µM (active) and the call was inactive.
On to `CCC(=O)OCCc1ccccc1`, for which the call was inactive.
Consider `FC(F)(F)C(F)(F)C(F)(F)C(F)(F)C(F)(F)C(F)(F)CCS`, for which the result was inactive.
As to `O=C(O)C(F)(OC(F)(F)C(F)(OC(F)(F)C(F)(F)C(F)(F)F)C(F)(F)F)C(F)(F)F` (centres undefined), the compound was classed as inactive.
For the compound `Cc1cc(C)cc(O)c1`, the outcome was inactive.
On to `CN(C)Cc1ccccc1O`, for which the call was inactive.
As for `CC(CCl)OP(=O)(OC(C)CCl)OC(C)CCl` (centres undefined), the outcome was inactive.
For the compound `Cc1cccc(N(C)C)c1`, the compound was classed as inactive.
On to `Cc1ccc(S(=O)(=O)OCC(F)(F)C(F)(F)C(F)(F)C(F)(F)C(F)(F)C(F)F)cc1`, for which the call was inactive.
Turning to `C=CC(=O)OCC(F)(F)C(F)(F)C(F)(F)C(F)(F)COC(=O)C=C`, the concentration at half-maximal activity (AC50) is 50 µM (active).
On to `CCCCCC=O`, for which the compound was called inactive.
As to `O=C(O)C(F)(F)C(F)(F)C(F)(F)C(F)(F)F`, the call was inactive.
`FC(F)(I)C(F)(F)C(F)(F)C(F)(F)I`: the compound was called inactive.
As for `O=C(OCCOCCOCCOC(=O)c1ccccc1)c1ccccc1`, the compound was called inactive.
In the case of `CC(C)=CCCC(C)CCOC(=O)C(C)C` (centres undefined), the compound was called inactive.
Regarding `CCCCOCCOCCOC(=O)CCCCC(=O)OCCOCCOCCCC`, the compound was called inactive.
`CC(Cc1ccc(O)c(O)c1)C(C)Cc1ccc(O)c(O)c1` (centres undefined): the result was inactive.
For the compound `c1ccc(B(c2ccccc2)c2ccccc2)cc1`, the compound was called inactive.
With `COC(=O)C1CCC(C(=O)OC)CC1` (centres undefined), the result was inactive.
For `O=S(=O)(O)c1ccc2ccccc2c1`, the outcome was inactive.
On to `FC(F)(F)C(F)(F)CNCC(F)(F)C(F)(F)F`, for which the outcome was inactive.
With `C=CC(=O)OCC(F)(F)C(F)(F)C(F)(F)C(F)(F)C(F)(F)C(F)(F)C(F)(F)F`, the result was inactive.
Still for that read-out and setting: the entry for `NC(=O)C(F)(F)C(F)(F)C(F)(F)C(F)(F)F` is “inactive”.
On to `FC(F)(F)C(F)(F)C(F)(F)C(F)(F)C(F)(F)CCI`, for which the AC50 is 59.9 µM (active).
As to `CCN(CC)c1ccc2c(C)cc(=O)oc2c1`, the compound was called inactive.
Same read-out and setting: the entry for `CCCCCCCCCCCCCCCC[N+](C)(C)Cc1ccccc1` is “inactive”; for `Nc1ccc([N+](=O)[O-])cc1O` it is “inactive”.
In the case of `FC(F)(F)C(F)(F)C(F)(F)C(F)(F)C(F)(F)C(F)(F)C(F)(F)C(F)(F)CCS`, the compound was classed as inactive.
For the compound `OC[C@@H](O)[C@@H](O)[C@H](O)[C@@H](O)CO`, the call was inactive.
Turning to `C(=C(c1ccccc1)c1ccccc1)c1ccccc1`, the AC50 is 36.7 µM (active).
For the compound `C=CC/C=C/C/C=C/C/C=C/C`, the result was inactive.
Consider `OCCCC(F)(F)C(F)(F)C(F)(F)C(F)(F)C(F)(F)C(F)(F)C(F)(F)F`, for which the call was inactive.
On to `c1ccc(-c2ccccc2-c2ccccc2)cc1`, for which the AC50 is 58.7 µM (active).

These data come from PubChem BioAssay (EPA / NIEHS).
